# According to PubChem BioAssay (EPA / NIEHS):
# Records with an inconclusive call do not appear. Calls of active or inactive are those of the source. Rule for the calls, unless noted: active = hit-call score of the fitted dose curve at least 0.9, where 1 is the maximum; inactive = score below 0.9.
# Columns and labels:
# [1] = ACEA_ER_80hr: ACEA Biosciences xCELLigence Real-Time Cell Analysis on Estrogen Receptor Agonism for Proliferation (AID 2282667; active = hit-call score of the fitted dose curve at least 0.9, where 1 is the maximum); settings: T47D proliferation, impedance (xCELLigence), 80 h
# Outline: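 T47D human breast cells were seeded on electrode plates, monitored overnight, then exposed continuously to compounds in eight-point 1:4 dilutions from 100 uM (max 0.5% DMSO). Impedance-based growth was read at 80 h, fitted upward relative to DMSO.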
# [2] = APR_HepG2_CellLoss_24hr: Apredica 24-hour HepG2 Assay for Cell Loss (AID 2282908); settings: high-content imaging
# Outline: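 Nuclei stained with Hoechst 33342 after formaldehyde fixation (3.7%) were imaged at 20x to count cells. Exposure lasted 24 hr, at ten concentrations from 0.39 to 200 uM in duplicate, with 0.5% v/v DMSO. Fit bidirectional, relative to DMSO.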
# [3] = APR_HepG2_MitoticArrest_24hr: Apredica 24-hour HepG2 Assay for Mitotic Arrest (AID 2282910); settings: high-content imaging, actives raise or lower the signal
# Outline: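 Treatment lasted 24 hr in the human HepG2 line at 0.39–200 uM, solvent held at 0.5% DMSO. Fixed cells were stained with Hoechst 33342 and anti-phospho-histone H3, imaged at 20x, and analysed by gain- or loss-of-signal fitting against DMSO.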
# [4] = APR_HepG2_MitoMembPot_24hr: Apredica 24-hour HepG2 Assay for Mitochondrial Membrane Potential (AID 2282911); settings: imaging, actives raise or lower the signal
# Outline: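 HepG2 human liver cells were exposed 24 hr to compounds at 0.39–200 uM (final DMSO 0.5% v/v) in duplicate. MitoTracker Red CMXRos (250 nM, 30 min) was loaded before formaldehyde fixation; fluorescence was imaged by ArrayScan HCS and fitted bidirectionally versus DMSO.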
# [5] = APR_HepG2_MitoMass_24hr: Apredica 24-hour HepG2 Assay for Mitochondrial Mass (AID 2282912); settings: high-content imaging, actives raise or lower the signal
# Outline: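 Endpoint is MitoTracker Red CMXRos (250 nM, 30 min, pre-fixation) intensity from 20x high-content imaging, nuclei located by Hoechst. Human HepG2 cells received ten concentrations from 0.39 to 200 uM in 0.5% DMSO for 24 hr, duplicate wells. Bidirectional fit relative to DMSO.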
# [6] = APR_HepG2_p53Act_24hr: Apredica 24-hour HepG2 Assay for p53 Activation (AID 2282913); settings: high-content imaging, actives raise or lower the signal;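 note: p53 protein immunofluorescence averaged per cell in HepG2 with Hoechst nuclei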
# Outline: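 HepG2 cells exposed 24 hr to compounds at 0.39–200 uM (10 concentrations, duplicate), final DMSO 0.5% v/v. After formaldehyde fixation and Triton permeabilization, p53 was immunolabeled (sheep anti-p53, Cy5 secondary) with Hoechst 33342 nuclear counterstain, then imaged by high-content fluorescence microscopy.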
# [7] = APR_HepG2_CellCycleArrest_24hr: Apredica 24-hour HepG2 Assay for Cell Cycle Arrest (AID 2282905); settings: imaging, actives raise or lower the signal;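 note: cell cycle arrest scored as ratio of 2N to 4N nuclear DNA content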
# Outline: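 After 24 h exposure at 0.39–200 uM in 0.5% DMSO, fixed cells received Hoechst 33342 staining. Imaging quantified per-nucleus DNA content; gain or loss fitted against DMSO controls.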
# [8] = APR_HepG2_NuclearSize_24hr: Apredica 24-hour HepG2 Assay for Nuclear Size (AID 2282907); settings: high-content imaging, actives raise or lower the signal
# Outline: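 Nuclear size from Hoechst 33342-stained, formaldehyde-fixed HepG2 nuclei imaged by high-content microscopy, after 24 h dosing at ten concentrations from 0.39 to 200 uM in 0.5% DMSO; gain or loss relative to DMSO baseline.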
# [9] = APR_HepG2_MicrotubuleCSK_24hr: Apredica 24-hour HepG2 Assay for Microtubule CSK Stabilty (AID 2282909); settings: HepG2 microtubule cytoskeleton imaging, actives raise or lower the signal
# Outline: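 Fixed HepG2 cells were stained for alpha-tubulin and imaged after 24 hr exposure to ten concentrations spanning 0.39–200 uM in 0.5% DMSO. Signal change was fitted in both directions relative to DMSO; taxol was the positive control.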
# [10] = APR_HepG2_CellCycleArrest_72hr: Apredica 72-hour HepG2 Assay for Cell Cycle Arrest (AID 2282914); settings: high-content imaging, actives raise or lower the signal
# Outline: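 HepG2 cells were exposed to compounds at 0.39–200 uM (0.5% v/v DMSO final, duplicates) for 72 hr, fixed in 3.7% formaldehyde, permeabilized and stained with Hoechst 33342. Nuclear DNA content was quantified by high-content imaging; gain or loss of signal was fitted bidirectionally against DMSO.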
SMILES,AC50 [1],outcome [2],outcome [3],outcome [4],outcome [5],outcome [6],outcome [1],outcome [7],outcome [8],outcome [9],outcome [10]
CC(C)(C)c1ccc(O)cc1,10.5 µM (active),inactive,inactive,inactive,inactive,inactive,–,–,–,–,–
CC(C)(C)OOC(C)(C)C,–,inactive,inactive,inactive,inactive,inactive,inactive,inactive,inactive,inactive,inactive
CN(C)C(=O)Cl,38.7 µM (active),inactive,inactive,inactive,inactive,–,–,inactive,inactive,inactive,inactive
